Out of some 16,000 compounds screened, about 5,100 (32%) were called active. Not shown: some 25% with an inconclusive outcome. Some of the results follow. A number with no mark means an inactive call. Calls follow the shape of the dose curve; as a rule, active = well fitted curve in the direction sought with a large enough effect; inconclusive = small, poorly fitted or top-dose-only effect, or effect the other way; inactive = no such curve, though single readings can be large or run the other way.
% is scaled to controls: 0 for no effect and ±100 for the full control effect.

Cytochrome P450 3A4 (Homo sapiens), sequence (P08684 whole entry, looked up): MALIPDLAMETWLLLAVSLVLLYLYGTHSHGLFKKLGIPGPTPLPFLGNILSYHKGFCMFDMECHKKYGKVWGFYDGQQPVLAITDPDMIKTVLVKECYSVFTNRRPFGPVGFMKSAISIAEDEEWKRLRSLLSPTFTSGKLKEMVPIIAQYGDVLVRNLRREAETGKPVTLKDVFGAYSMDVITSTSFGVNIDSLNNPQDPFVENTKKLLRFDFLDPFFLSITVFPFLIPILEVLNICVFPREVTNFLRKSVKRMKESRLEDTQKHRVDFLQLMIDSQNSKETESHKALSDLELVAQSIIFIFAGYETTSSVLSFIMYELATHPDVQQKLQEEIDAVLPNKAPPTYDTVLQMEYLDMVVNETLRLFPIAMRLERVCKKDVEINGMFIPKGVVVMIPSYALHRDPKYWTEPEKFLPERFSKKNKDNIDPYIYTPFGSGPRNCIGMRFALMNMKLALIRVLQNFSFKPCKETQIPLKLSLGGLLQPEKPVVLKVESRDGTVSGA

The assay addresses Cytochrome P450 3A4 (Homo sapiens) (UniProt P08684). Briefly: Cytochrome panel assay with activity outcomes. To be noted: recombinant CYP, pro-luciferin dealkylation, luminescence, p450-cyp3a4; series mostly up to 57.1 µM; activity, negative = inhibition: at the top concentration.
Take `CCCS(=O)(=O)N1CCCC(C(=O)NCCCOCC)C1` (stereo not drawn): the “activity, negative = inhibition” value was -4.59%.
Still for that read-out and setting: next, `CN1CCCC[C@@H]1CCN1CCCCC1`: -2.94% [at 11.4 µM]; `COc1ccc(/C=C/C(=O)Oc2cccc(/C=N/NC(=O)COc3c(C)cccc3C)c2)cc1`: 10.5%.
Regarding `O=C(CCCN1C(=O)c2cccc3cccc(c23)C1=O)N1CCc2ccccc2C1`, the half-maximal activity concentration (AC50) was 5.01 µM (active).
Turning to `CN1C(=C2C(=O)OC(C)(C)OC2=O)Sc2ccccc21`, the “activity, negative = inhibition” value was -3.54%.
For `C[n+]1cc(-c2ccccc2)n2c1CCCCC2`, the “activity, negative = inhibition” value was 1.83%.
Turning to `Cc1ccc(C(=O)Nc2ccccc2Oc2ccccc2)cc1[N+](=O)[O-]`, the “activity, negative = inhibition” value is -22.4%.
In the case of `COc1ccc(-n2c(=O)cnc3cnc(N4CCOCC4)nc32)cc1`, the “activity, negative = inhibition” value is -13.4%.
As to `O=Nc1c(O)n(Cc2ccc(Cl)c(Cl)c2)c2ccccc12`, the AC50 is 14.1 µM (active).
Turning to `Cc1ccccc1-c1cc(NCc2cccnc2)ncn1`, the AC50 is 10 µM (active).
Same read-out and setting: next, `O=S(=O)(c1cccc2cnccc12)N1CCNCC1`: 12.6 µM (active).
For `COc1ccc(-c2cc([C@H](O)[C@@H]3CCCCN3)c3ccccc3n2)cc1`, the activity, negative = inhibition was -6.63% [at 11.4 µM].
With `CCCCCC(=O)N1CCCC(c2nc(-c3ccc(OC)cc3)no2)C1` (stereo not drawn), the concentration at half-maximal activity (AC50) is 7.08 µM (active).
`CCOc1ccc(/C(O)=C2\C(=O)C(=O)N(CCOCCO)C2c2ccccc2OC)cc1` (stereo not drawn): the “activity, negative = inhibition” value was -10.2%.
On the same count and under the same terms, in the case of `O=c1c(-c2cc(F)cc(F)c2)nc2cnc(N3CCOCC3)nc2n1C1CC1` it was 5.06%; in that of `CS(=O)(=O)N1CCC2(CC1)CN(c1ccncc1)C2`, -5.09%.
Take `CC1CCCC(C)N1CC(O)COCC1COc2ccccc2O1` (stereo not drawn): the AC50 result was “inactive”.
On to `CN(CCOc1ccc(C[C@H](Nc2ccccc2C(=O)c2ccccc2)C(=O)O)cc1)c1ccccn1`, for which the AC50 was 10 µM (active).
For the molecule `CCN(CC)S(=O)(=O)c1cc(C(=O)Nc2ccncc2)ccc1Cl`, the concentration at half-maximal activity (AC50) is 1 µM (active).
On to `O=C1c2ccccc2C(=O)N1CCCCN(C(=O)c1cccc([N+](=O)[O-])c1)c1ccc(Cl)cc1`, for which the AC50 was 11.2 µM (active).
On the same count and under the same terms, next, `CCCCC#Cc1ccccc1CC(=O)Nc1ccccc1`: 1 µM (active).
On to `NC(=O)c1nn(-c2ccccc2)c(=O)cc1O`, for which the “activity, negative = inhibition” value was 19%.
As to `O=C1[C@H]2[C@H]3[C@H](O)[C@H](O)C/C(=N/OC[C@@H](O)COCc4ccco4)[C@H]3CC[C@@H]2C(=O)N1C[C@@H]1CCCO1`, the activity, negative = inhibition is -13.4% [at 11.4 µM].
With `COc1ccc2c(c1[N+](=O)[O-])CCC/C2=N/OC(=O)c1cccc2ccccc12`, the activity, negative = inhibition was 0.913% [at 2.29 µM].
On the same count and under the same terms, in the case of `Cc1cc(-c2ccc(Cl)cc2)oc(=O)c1NC(=O)c1ccccc1` it was 2.65%; in that of `COc1ccc(NC(=O)CSc2nc(-c3ccc(C)cc3)cc(C(F)(F)F)c2C#N)cc1`, 0.258% [at 2.29 µM]; in that of `O=C1c2ccccc2C(=O)N1C[C@]1(C(=O)O)NCCS1(=O)=O`, 8.42% [at 11.4 µM].
Still for that read-out and setting: next, `CCC(=O)NC(NCC1CCCO1)C(Cl)(Cl)Cl` (stereo not drawn): -9.79%.
The same measure, in the same setting: in the case of `O=C(Nc1nnc(C2CC2)s1)c1ccc(S(=O)(=O)c2ccccc2)cc1` it was 25.6%.
For the molecule `C=C1C(=O)C=C2CN(C(=O)c3ccccc3)[C@@](Cc3ccc(OC)cc3)(C(=O)OC)[C@@H]12`, the half-maximal activity concentration (AC50) is 1.58 µM (active).
As to `CCOC(=O)c1ccc(NC(=O)C(=O)NCC2CCCO2)cc1` (stereo not drawn), the “activity, negative = inhibition” value was 25.4%.
For `CO[C@@H]1COC(=O)C/C=C\[C@H](C)COC(=O)[C@H](C)NC(=O)C/C=C\[C@H]1C`, the “activity, negative = inhibition” value is -19.1% [at 11.4 µM].
On the same count and under the same terms, in the case of `Clc1ccc(CN2CCCN(Cc3ccc(Cl)cc3)C2c2cc3ccccc3c3ccccc23)cc1` it was -6.95% [at 11.4 µM]; in that of `O=C(CCN1C(=O)c2ccccc2C1=O)Oc1ccc2ccccc2c1`, -16.5%.
Consider `COc1ccc(Cc2nnc(NC(=O)c3cccc([N+](=O)[O-])c3C)s2)cc1`, for which the AC50 was 10 µM (active).
`NC(=O)Nn1c(CCC(=O)O)ccc1-c1ccc(F)cc1`: the “activity, negative = inhibition” value is -12.8%.
Turning to `CC(=O)NS(=O)(=O)c1ccc(NC(=S)NC(=O)C(C)(C)C)cc1`, the “activity, negative = inhibition” value is 3.17%.
Take `CCc1ccc2[nH]c(O)c(N=Nc3nc(-c4ccccc4)cs3)c2c1`: the activity, negative = inhibition was -16.3% [at 2.29 µM].
`COCC(=O)N1CCC[C@@]2(CCN(C(=O)Nc3ccccc3)C2)C1`: the “activity, negative = inhibition” value is -21.6%.
Consider `C=CCNC(=O)/C(=C\c1ccc2c(c1)OCO2)NC(=O)c1ccc(Br)cc1`, for which the AC50 was 0.447 µM (active).
As for `Cc1ccc(CC(=O)N2CCN(c3cccc(C(F)(F)F)c3)CC2)cc1`, the AC50 is 3.98 µM (active).
For `N#C/C(=C\c1ccc(O)c(O)c1)C(=O)NCc1ccccc1`, the half-maximal activity concentration (AC50) was 15.8 µM (active).
With `Cc1ccc(C2CC2C(=O)NN)cc1` (stereo not drawn), the half-maximal activity concentration (AC50) is 7.94 µM (active).
On the same count and under the same terms, next, `Cc1ccc(CN2CC34C=CC(O3)C(C(=O)NCc3ccco3)C4C2=O)cc1` (stereo not drawn): 8.91 µM (active).
Take `C[C@@H]1C[C@H](C)CN(S(=O)(=O)c2cc(Cl)c(Oc3ccc([N+](=O)[O-])cc3Cl)c(Cl)c2)C1`: the activity, negative = inhibition is -9.23% [at 11.4 µM].
Take `Cn1c(Cc2cccc3ccccc23)nnc1SCC(=O)N1CCN(c2ccccc2)CC1`: the half-maximal activity concentration (AC50) was 1.58 µM (active).
Take `FC(F)(F)c1ccccc1-c1nccc(NCCN2CCOCC2)n1`: the AC50 is 15.8 µM (active).
`CC(=O)[C@H](C(=N)C#N)C(=O)Nc1ccccc1`: the “activity, negative = inhibition” value was 3.78% [at 11.4 µM].

Values taken from PubChem BioAssay AID1851 (National Center for Advancing Translational Sciences (NCATS), 2009).
